Reference: PubChem BioAssay (NCI)
This is part of a sample that, as a whole, favours compounds with a hit. Of some 83,000 tested, about 20% had one in any assay.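 Negative percent growth values reflect cell death: -40 means 40% of the cells present at the start died, and -100 means all died.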 Values without a mark were called inactive. Active and inactive are the calls of the source. The calls were made as follows: active = growth percent below 10; inactive = the rest.

Tests used:
Assay in all cases: NCI-60 one-dose screen, 48 h (100 = growth as untreated, 0 = no growth, -100 = all killed)
Conditions in all cases: 10 µM unless noted
[1] = test system: T-47D breast
[2] = test system: BT-549 breast
[3] = test system: MDA-MB-435 melanoma
[4] = test system: SW-620 colon
[5] = test system: MCF7 breast
[6] = test system: HCT-116 colon
[7] = test system: HCC-2998 colon
[8] = test system: KM12 colon

| SMILES | growth [1] | growth [2] | growth [3] | growth [4] | growth [5] | growth [6] | growth [7] | growth [8] |
| --- | --- | --- | --- | --- | --- | --- | --- | --- |
| COc1cc(-c2cc(-c3nc4ccc(F)cc4[nH]3)[nH]n2)cc(OC)c1OC | -21.3% (active) | 6.58% (active) | 5.65% (active) | 52.1% | 9.15% (active) | 31.2% | 66.6% | 12.9% |
| N#CC1=C(N)Oc2c(c(N)nn2-c2ccccc2)C1c1ccc(Cl)cc1 (configuration not stated) | 86.7% | 81.5% | 105% | 98.1% | 98.7% | 96.2% | 113% | 104% |
| COC(=O)CCCCCn1c2ccccc2c2c3c(c4c5ccccc5[nH]c4c21)C(=O)N(O)C3=O | 21.6% | 59% | 71.2% | 48.7% | 13.1% | 28.4% | 55.4% | 46.5% |
| COc1cc(-c2cc(-c3nc4cc(Cl)c(Cl)cc4[nH]3)[nH]n2)cc(OC)c1OC | -10.8% (active) | 35.3% | 66.1% | 82.7% | 47.6% | 52.6% | 92.3% | 51.5% |
| NC(Cc1ccc(O)cc1)C(=O)N/N=C/c1ccccc1O (configuration not stated) | 98.1% | 95.4% | 108% | 107% | 96.2% | 97.2% | 100% | 97.6% |
| N=C(N)c1ccc(S(N)(=O)=O)cc1 | 101% | 94.2% | 98.5% | 105% | 99.4% | 93.9% | 93.9% | 106% |
| CC(=O)OC(C)COc1ccc(-c2ccccc2)cc1 (configuration not stated) | 88.6% | 98.6% | 98.6% | 100% | 103% | 81.2% | 104% | 98.8% |
| CC1(C)C(=O)/C(=C\c2cccnc2)C[C@]2(C)[C@H]3CC[C@@H]4[C@@H](C(=O)/C=C/c5ccncc5)CC[C@@]4(C)[C@]3(C)CC[C@@H]12 | 16.9% | 8.03% (active) | -11.4% (active) | 8.95% (active) | 26.2% | -86.9% (active) | 59.7% | -20.9% (active) |
| CC1(C)CC[C@]2(C(=O)Nc3ccccn3)CC[C@]3(C)C(=CC[C@@H]4[C@@]5(C)C/C(=C/c6ccncc6)C(=O)C(C)(C)[C@@H]5CC[C@]43C)[C@@H]2C1 | 13.3% | 35.7% | 14.8% | 20% | 21.7% | -1.02% (active) | 25% | -6.73% (active) |
| Cc1cc2nc3c4cc(O)ccc4n(CCN(C)C)c3nc2cc1C | 4.84% (active) | 15.8% | 3.8% (active) | 3.53% (active) | -10.1% (active) | -0.74% (active) | -22.5% (active) | 10.2% |
| O=C1CCCC=CC[C@H]2C=C(Cl)C(=O)C2=CC[C@H](CCCCC(F)(F)F)OC(=O)CCCC=CC[C@H]2C=C(Cl)C(=O)C2=CC[C@H](CCCCC(F)(F)F)OC(=O)CCCC=CC[C@H]2C=C(Cl)C(=O)C2=CC[C@H](CCCCC(F)(F)F)O1 | 71.2% [6.25 µM] | 78.5% [6.25 µM] | 30.6% [6.25 µM] | 17.3% [6.25 µM] | 30.5% [6.25 µM] | 7.18% [6.25 µM] (active) | 98.5% [6.25 µM] | 94.3% [6.25 µM] |
| Cc1cc(Nc2ccc(F)cc2)nc(N2CCN(c3ccnc4cc(Cl)ccc34)CC2)n1 | 10.8% | 47.5% | 13.2% | 23.1% | 9.35% (active) | 4.86% (active) | 25.8% | 21.6% |
| O=C(/C=C/c1cccc2ccccc12)Nc1ncc(Cc2ccccc2)s1 | 16% | 24.8% | -64.7% (active) | 13.7% | 10.8% | 8.93% (active) | 54.3% | 15.8% |
| COc1ccc(NC(=S)N/N=C/c2ccccc2SSCCC(=O)OC[C@H]2O[C@H](O)[C@H](O)[C@@H](O)[C@@H]2O)cc1 | 66% | 68.9% | 52.8% | 93.5% | 44.7% | 72.9% | 94.2% | 63.3% |
| c1ccc2c(-c3nc(-c4c[nH]c5ncccc45)cs3)c[nH]c2c1 | 93.8% | 97% | 84.8% | 103% | 83% | 95% | 102% | 90.6% |
| COc1ccc(-c2c(-c3nc4ccc(N5CCOCC5)cc4[nH]3)[nH]c(C)c2C(C)=O)cc1 | 27.3% | 64.9% | 29.7% | 63.4% | 10.8% | 34.8% | 35% | 46.5% |
| Cn1c2c(Cl)c(Cl)ccc2c2c(C#N)c[nH]c(=O)c21 | 102% | 120% | 115% | 106% | 96.5% | 92.7% | 97.2% | 111% |
| O=C(/C=C/c1ccc2ccccc2c1)Nc1ncc(Cc2ccccc2)s1 | 25.7% | 72.5% | 66.1% | 42.6% | 50.3% | 21% | 92% | 64.4% |
| Cc1cc2nc3c4cc(Cl)ccc4n(CCN(C)C)c3nc2cc1C | 30.5% | 53.6% | 1.97% (active) | -21.9% (active) | -37.9% (active) | -12.7% (active) | -23.7% (active) | 19.1% |
| COc1cc2[nH]c(C(=O)c3cc(OC)c(OC)c(OC)c3)c(N)c2cc1C#CCO | 56% | 54% | -27.1% (active) | 16.9% | 10.1% | 10% | 13.5% | 10.8% |
| COc1cccc(-c2nn(-c3ccccc3)cc2-c2ccnc(NCCNS(=O)(=O)c3ccc(Cl)cc3)c2)c1 | 3.58% (active) | 41.9% | 21.8% | 48.1% | 11% | 20.6% | 19.5% | 28.5% |
| Nc1ccccc1NC(=O)c1ccc(CN2CCC/C(=C\c3ccccn3)C2=O)cc1 | 8.73% (active) | 52.9% | -42.7% (active) | 12.3% | 6.01% (active) | 5.7% (active) | 31.5% | 25.2% |
| O=S(=O)(NCCNc1cc(-c2cn(-c3ccccc3)nc2-c2cccc(O)c2)ccn1)c1ccc(F)cc1 | 7.88% (active) | 32.2% | 2.49% (active) | 18.8% | 10.7% | 23.9% | -34.9% (active) | 11.3% |
| COc1cccc(-c2nn(-c3ccccc3)cc2-c2ccnc(NCCNS(=O)(=O)c3ccccc3)c2)c1 | 4.18% (active) | 36.5% | 10.7% | 43.9% | 14.9% | 29.4% | 26.8% | 21.7% |
| C#Cc1cccc(NC(=O)C2CCCN(C(=O)CCl)C2)c1 (configuration not stated) | 84.2% [8.25 µM] | 55.1% [8.25 µM] | 43.8% [8.25 µM] | 20.5% [8.25 µM] | 59.1% [8.25 µM] | 13% [8.25 µM] | 97.2% [8.25 µM] | 94.7% [8.25 µM] |
| COC(=O)CNc1nc(N(C)O)nc(N(C)O)n1 | 64.8% | 66.9% | 65.7% | 42.8% | 30.7% | 13.8% | 23.4% | 45.2% |
| Cc1csc(Nc2nc(-c3ccc(Cl)cc3)nc(C(Cl)(Cl)Cl)n2)n1 | 61.6% | 97.1% | 89.3% | 78.6% | 59.4% | 79.1% | 70% | 79.6% |
| Nc1c2c(nc3ccc(Cl)cc13)CC(c1ccccc1)CC2=O (configuration not stated) | 54.1% | 39.8% | -39.7% (active) | 24.8% | 19% | 20.3% | 67.3% | 26.4% |
| COc1cc(OC)c2c(c1)c1nc3cc(C)c(C)cc3nc1n2CCN(C)C | 74.3% | 97.4% | 91.7% | 66% | 66.2% | 69.7% | 93.9% | 86.3% |
